Laboratory results taken from PubChem BioAssay (NCI).
“And” between values parts separate entries of the source, which are not always exact repeats. Equal values may be shown once. This is part of a sample that, as a whole, favours compounds with a hit. Of some 83,000 tested, about 20% had one in any assay.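 Growth was measured after 48 h exposure to one concentration of compound in 96-well plates. Values under 10 count as active.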 Unmarked numbers belong to inactive results. The source made the active and inactive calls.

These compounds were tested on MDA-MB-468 breast (assay: NCI-60 one-dose screen, 48 h (100 = growth as untreated, 0 = no growth, -100 = all killed)). Details: 10 µM unless noted.
In the case of CC1(C)N=C(N)N=C(N)N1c1cccc(CCCCc2ccc(Cl)c(S(=O)(=O)F)c2)c1, the growth is reported as 75.8%. C=C=[CH][Sn]([c]1ccccc1)([c]1ccccc1)[c]1ccccc1 was tested, and the growth was -66.5% (active). With COc1cc2c(cc1OC)CN(C)C(C)C2 (stereo not given) the growth was 97.9%. Compound O=[N+]([O-])c1cc(Br)c(O)c(Br)c1 has a growth of 99.4%. CCOC(=O)[C@@H](C)C[C@H](Cc1ccccc1)NC(=O)c1csc([C@@H](C[C@H](C(C)C)N(C)C(=O)CNC(=O)[C@H]2CCCCN2C)OC(C)=O)n1 gave a growth of 28%. In the case of CCC(=O)C(CC(C)[N+](C)(C)C)(c1ccccc1)c1ccccc1 (stereo not given), the growth is reported as 85.5%. Work on CNC(=O)Oc1ccc2c(c1)OCO2 yielded a growth of 94.6%. CCCCCCCC(=O)OCC/C=C/C1OC1C1OC(=O)/C=C\C=C\c2nc(oc2C)/C=C(/C)CCC2OC2C1OC(=O)NC(C)=O (stereo not given) was tested, and the growth was -51.1% (active). For COC1[C@@H]2C[C@H]3C(C)(C)O[C@@](C/C=C(/C)C(=O)O)(C2=O)[C@]32Oc3c(CC=C(C)C)c4c(c(O)c3C(=O)[C@H]12)C=CC(C)(C)O4 (stereo not given in full), the growth was -65.2% (active). Compound O=C1NC(=O)C(Cc2ccccc2)(Cc2ccccc2)C(=O)N1 has a growth of 113%. Compound N/C(=N/N=C/c1ccncc1)N[N+](=O)[O-] has a growth of 110%. O=[N+]([O-])c1cc([N+](=O)[O-])c(Cl)cc1Cl was tested, and the growth was -73.8% (active). Compound O=[N+]([O-])c1cc(I)cc([N+](=O)[O-])c1 has a growth of 88.2%. In the case of NC(=O)C(Br)c1ccccc1 (stereo not given), the growth is reported as 57.5%. Compound Cc1cc(N)ccc1N has a growth of 86.4%. Cc1nc2ccccc2c(=O)n1-c1ccccc1F gave a growth of 105%. Nc1c(Cl)c(Cl)nc(C(=O)O)c1Cl was tested, and the growth was 107%. With CC[C@H](NC(=O)[C@H]1CCCCN1C)C(=O)N(C)[C@H](C[C@@H](OC(C)=O)c1nc(C(=O)N[C@@H](Cc2ccccc2)C[C@H](C)C(=O)O)cs1)C(C)C the growth was 17.6%. With O=C1C(Cl)=C(N2CCOCC2)C(=O)c2ccccc21 the growth was -81% (active). With C/C=C/CC(C)C(O)[C@H](NC(=O)[C@@H]1CCCN1C(=O)C(C)(C)NC(=O)CCCCCCCCC)C(=O)NC(C)(C)C(=O)N[C@@H](CCC(N)=O)C(=O)N[C@H](CCC(N)=O)C(=O)NC(C)(C)C(=O)NC(C)(C)C(=O)N[C@@H](CCC(N)=O)C(=O)N[C@H](CC(C)C)C(=O)N[C@H](CO)CC(C)C (stereo not given in full) the growth was -75.9% (active) and -84.9% (active). For ClCCN(CCCl)c1nc(Cl)c(C2CC(c3ccccc3)=NN2c2cc(Cl)cc(Cl)c2)s1 (stereo not given), the growth was 111%. COc1ccc(/C=C\c2cc(OC)c(OC)c(OC)c2)c(NS(=O)(=O)c2ccc(C)cc2)c1O gave a growth of 23.2%. For CNC(C)Cc1ccccc1 (stereo not given) (tested in a mixture with another compound), the growth was 91.3%. CCCCN(CCCC)P(=O)(Oc1ccccc1)Oc1ccccc1 was tested, and the growth was 39.2%. In the case of N#CC(N)c1ccccc1 (stereo not given), the growth is reported as 98.9%. For CC(=O)O[C@H]1C(=O)[C@@]2(C)[C@H]([C@H](OC(=O)c3ccccc3)[C@]3(O)C[C@H](OC(=O)[C@H](OC(=O)OCC4COC(C)(C)O4)[C@@H](NC(=O)c4ccccc4)c4ccccc4)C(C)=C1C3(C)C)[C@]1(OC(C)=O)CO[C@@H]1C[C@@H]2O (stereo not given in full), the growth was 2.65% (active). With COc1c(O)c2c3c(c1OC)-c1ccccc1CC3N(C)CC2 (stereo not given) the growth was 120%. Work on Cc1cc(C)c(C[N+](C)(C)C)c(C)c1C yielded a growth of 16.1%. For CC[C@H](C)[C@H](NC(=O)CN(C)C)C(=O)N(C)[C@H](C[C@@H](OC(C)=O)c1nc(C(=O)NC23C4C5C2C2C3C4C52C(=O)OC)cs1)C(C)C (stereo not given in full), the growth was -18.6% (active). In the case of CCCCNC(c1ccc(Cl)cc1)C(O)c1ccc(Cl)cc1 (stereo not given), the growth is reported as -14.6% (active). Cn1cc(-c2csc(-c3cn(CCCCN4CCOCC4)c4ccc(F)cc34)n2)c2cccnc21 gave a growth of 65%. C/C1=C/C(=O)O[C@@H]2C[C@@H](CC[C@H](C)/C=C\C=C\CC1)O[C@@](O)([C@@H]1CSC(=O)N1CO)C2 showed a growth of 10.3%. For CCC(/C=C(C)/C=C/C(=O)c1c(O)c(-c2ccc(O)cc2)c[nH]c1=O)CO (stereo not given), the growth was 98.5%. Compound CNC(=O)Oc1ccc(C(C)(C)C)cc1OC(=O)NC has a growth of 88.4%. With O=C1C2CCC1C(N1CCCC1)CC2 (stereo not given) the growth was 105%. O=C1C2CC=CCC2C(=O)N1SC(Cl)(Cl)Cl (stereo not given) gave a growth of 103%. O=C(O)c1cc([N+](=O)[O-])cc([N+](=O)[O-])c1 gave a growth of 103%. With O=CN1N=C(c2ccc3c(c2)OCO3)CC1c1sc(N(CCCl)CCCl)nc1Cl (stereo not given) the growth was 90.9%. With COc1ccc(/C=C\c2cc(OC)c(OC)c(OC)c2)cc1NC(=O)/C=C/c1ccc(OC)c(OC)c1 the growth was 1.52% (active). c1ccc2c(c1)O[As](O[As]1Oc3ccccc3O1)O2 gave a growth of 10.7%.
